Structures are written as SMILES. Where “and” joins values, the source holds several entries; their conditions need not be identical. Equal entries are not always repeated. Inconclusive results are not listed. Where a call stands in place of a potency, no number is given. Some compounds were tested as several samples or in several runs, with calls that do not always agree. Calls of active or inactive are those of the source. Calls follow the shape of the full dose curve.

Potency and activity change, negative = cytotoxicity data for 40 compounds are collected here from PubChem BioAssay (Tox21).
Also: nearly all actives have a fitted effect of over 45% in size.
Potency is read from the fitted curve at half-maximal effect.

A short description of the first experiment: p53 small molecule agonists, cell-based qHTS assay with human liver microsomes: qHTS cell viability counter screen (AID 1963579). The following applies: p53RE-bla HCT-116 viability, ATP luminescence, 16 h, HLM; series mostly up to 66 µM. In a few lines:
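Metabolic activation used human liver microsomes and NADPH, both 0.5 mg/mL final, over 16 hours at 37 C on p53RE-bla cells (4,000/well). Cytotoxicity measured by CellTiter-Glo luminescence, 30 min at room temperature.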
Turning to `CCCCCCCCCCCC[N+](C)(C)C`, the Potency entry is “inactive”.
In the case of `O=C1CCCCCCCCCCC1`, the Potency entry is “inactive”.
In the case of `CC(=O)[C@H]1CC[C@H]2[C@@H]3CC=C4C[C@@H](O)CC[C@]4(C)[C@H]3CC[C@]12C`, the Potency entry is “inactive”.
Same read-out and setting: under `O=C1O[C@H](CO)[C@@H](O)[C@H](O)[C@H]1O` stands “inactive”.
With `Brc1nc2ccccc2s1`, the Potency result was “inactive”.
As for `Oc1ccc2ccccc2c1N=Nc1ccccc1`, the Potency result was “inactive”.
Same read-out and setting: under `Nc1cc([N+](=O)[O-])ccc1C(=O)O` stands “inactive”; under `CCCCCCCCCCCCCC[N+](C)(C)Cc1ccccc1`, “inactive and 17.8 mM (active)”.
With `CCCCCCCCOc1ccc(C(=O)c2ccccc2)c(O)c1`, the Potency entry was “inactive”.
`Clc1ccc(Cl)c(Cl)c1Cl`: the Potency result was “inactive”.
Consider `COc1ccc(C(Cl)=C(c2ccc(OC)cc2)c2ccc(OC)cc2)cc1`, for which the Potency entry is “inactive”.
With `CCCCC1(COC(=O)CCC(=O)O)C(=O)N(c2ccccc2)N(c2ccccc2)C1=O`, the Potency entry is “inactive”.
Turning to `CN(C)CCCN`, the Potency result was “inactive”.
The same measure, in the same setting: under `C=C(C)C(=O)O[C@H]1C[C@@H]2CC[C@@]1(C)C2(C)C` stands “inactive”; under `C=CCOC(=O)c1ccccc1C(=O)OCC=C`, “inactive”.
`CC(=O)c1ccc(S(=O)(=O)NC(=O)NC2CCCCC2)cc1`: the Potency result was “inactive”.
Regarding `CCC(O)OC(O)CC` (stereo not given), the Potency result is “inactive”.
Regarding `COCCOC(=O)c1ccccc1C(=O)OCCOC`, the Potency entry was “inactive”.
Regarding `CC(C)CC(=O)CC(C)CC(C)C` (stereo not given), the Potency result was “inactive”.
Turning to `O=c1n(CC2CO2)c(=O)n(CC2CO2)c(=O)n1CC1CO1` (stereo not given), the Potency entry is “inactive”.
As for `O=C(/C=C/C=C/c1ccc2c(c1)OCO2)N1CCCCC1`, the Potency entry is “inactive”.
Still for that read-out and setting: under `Cc1cc(Cc2ccc(N)c(C)c2)ccc1N` stands “inactive”.
Take `CCC[C@H](N[C@@H](C)C(=O)N1[C@H](C(=O)O)C[C@@H]2CCCC[C@@H]21)C(=O)OCC`: the activity change, negative = cytotoxicity was -3.18% [at 13.5 µM] (inactive).
As to `c1ccc2c(c1)Cc1ccccc1-2`, the Potency entry is “inactive”.
Take `CCCOC(=O)NCCCN(C)C`: the Potency entry is “inactive”.
As to `CCCCOC(=O)CC(CC(=O)OCCCC)(OC(C)=O)C(=O)OCCCC`, the Potency entry was “inactive”.
With `C=CC[N+](C)(C)CC=C`, the Potency entry is “inactive”.
For the compound `CC(O)COCC(C)O` (stereo not given), the Potency result is “inactive”.
Consider `CCCCC/C=C\C/C=C\CCCCCCCC(=O)OC`, for which the Potency entry is “inactive and 51.3 µM (active)”.
Turning to `Nc1ncnc2nc[nH]c12`, the Potency result was “inactive”.
As for `Cc1ccc(N)c(S(=O)(=O)O)c1`, the Potency entry was “inactive”.
`NCCOCCO`: the Potency result was “inactive”.
Consider `CC(=O)Oc1ccc(C)cc1`, for which the Potency result is “inactive”.
`O=S1(=O)CCCO1`: the Potency entry is “inactive”.
As for `C=C(C)C(=O)OCC(CC)(COC(=O)C(=C)C)COC(=O)C(=C)C`, the Potency entry was “inactive”.
The same measure, in the same setting: under `O=[N+]([O-])c1cccc(Cl)c1` stands “inactive”; under `CCOCC(=O)O`, “inactive”.
On to `C=CCc1ccc(OC)c(OC)c1`, for which the Potency entry is “inactive”.
As for `Clc1ccccn1`, the Potency result was “inactive”.
As to `Cc1cccc([N+](=O)[O-])c1C`, the Potency entry is “inactive”.

A further experiment can be described thus: p53 small molecule agonists, cell-based qHTS assay with rat liver microsomes: qHTS cell viability counter screen (AID 1963580). The following applies: p53RE-bla HCT-116 + rat microsomes, ATP viability, 16 h; series mostly up to 66 µM. In a few lines: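 HCT-116 p53RE-bla, 4,000 cells/well, 5 h pre-incubation; cpd + rat liver microsomes 0.5 mg/mL + NADPH 0.5 mg/mL (final); 16 h, 37 C; CellTiter-Glo, 30 min RT; luminescence.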
(In qHTS, concentration-response curves come from the screen itself.)
Turning to `CCCCCCCCCCCC[N+](C)(C)C`, the Potency result was “inactive”.
Still for that read-out and setting: under `O=C1CCCCCCCCCCC1` stands “inactive”.
On to `CC(=O)[C@H]1CC[C@H]2[C@@H]3CC=C4C[C@@H](O)CC[C@]4(C)[C@H]3CC[C@]12C`, for which the Potency entry was “inactive”.
Take `O=C1O[C@H](CO)[C@@H](O)[C@H](O)[C@H]1O`: the Potency entry was “inactive”.
For `Brc1nc2ccccc2s1`, the Potency entry was “inactive”.
Consider `Oc1ccc2ccccc2c1N=Nc1ccccc1`, for which the Potency result is “inactive”.
In the case of `Nc1cc([N+](=O)[O-])ccc1C(=O)O`, the Potency entry is “inactive”.
Consider `CCCCCCCCCCCCCC[N+](C)(C)Cc1ccccc1`, for which the Potency was 46.5 µM (active) and inactive.
In the case of `CCCCCCCCOc1ccc(C(=O)c2ccccc2)c(O)c1`, the Potency entry is “inactive”.
Same read-out and setting: under `Clc1ccc(Cl)c(Cl)c1Cl` stands “inactive”.
Regarding `COc1ccc(C(Cl)=C(c2ccc(OC)cc2)c2ccc(OC)cc2)cc1`, the Potency result was “inactive”.
As for `CCCCC1(COC(=O)CCC(=O)O)C(=O)N(c2ccccc2)N(c2ccccc2)C1=O`, the Potency result was “inactive”.
For the compound `CN(C)CCCN`, the Potency entry is “inactive”.
Still for that read-out and setting: under `C=C(C)C(=O)O[C@H]1C[C@@H]2CC[C@@]1(C)C2(C)C` stands 7.21 µM (active) and inactive; under `C=CCOC(=O)c1ccccc1C(=O)OCC=C`, “inactive”.
In the case of `CC(=O)c1ccc(S(=O)(=O)NC(=O)NC2CCCCC2)cc1`, the Potency entry is “inactive”.
Turning to `CCC(O)OC(O)CC` (stereo not given), the Potency entry was “inactive”.
With `COCCOC(=O)c1ccccc1C(=O)OCCOC`, the Potency entry was “inactive”.
Take `CC(C)CC(=O)CC(C)CC(C)C` (stereo not given): the Potency entry was “inactive”.
Regarding `O=c1n(CC2CO2)c(=O)n(CC2CO2)c(=O)n1CC1CO1` (stereo not given), the Potency entry was “inactive”.
For the compound `O=C(/C=C/C=C/c1ccc2c(c1)OCO2)N1CCCCC1`, the Potency entry was “inactive”.
Turning to `Cc1cc(Cc2ccc(N)c(C)c2)ccc1N`, the Potency result is “inactive”.
Take `CCC[C@H](N[C@@H](C)C(=O)N1[C@H](C(=O)O)C[C@@H]2CCCC[C@@H]21)C(=O)OCC`: the Potency entry was “inactive”.
Same read-out and setting: under `c1ccc2c(c1)Cc1ccccc1-2` stands “inactive”.
Turning to `CCCOC(=O)NCCCN(C)C`, the Potency entry is “inactive”.
`CCCCOC(=O)CC(CC(=O)OCCCC)(OC(C)=O)C(=O)OCCCC`: the Potency result was “inactive”.
Regarding `C=CC[N+](C)(C)CC=C`, the Potency result is “inactive”.
On to `CC(O)COCC(C)O` (stereo not given), for which the Potency entry was “inactive”.
Turning to `CCCCC/C=C\C/C=C\CCCCCCCC(=O)OC`, the Potency entry was “inactive”.
The same measure, in the same setting: under `Nc1ncnc2nc[nH]c12` stands “inactive”; under `Cc1ccc(N)c(S(=O)(=O)O)c1`, “inactive”.
Regarding `NCCOCCO`, the Potency result is “inactive”.
For `CC(=O)Oc1ccc(C)cc1`, the Potency entry was “inactive”.
Turning to `O=S1(=O)CCCO1`, the Potency entry is “inactive”.
For the compound `C=C(C)C(=O)OCC(CC)(COC(=O)C(=C)C)COC(=O)C(=C)C`, the Potency entry is “inactive”.
Regarding `O=[N+]([O-])c1cccc(Cl)c1`, the Potency entry is “inactive”.
`CCOCC(=O)O`: the Potency result was “inactive”.
Take `C=CCc1ccc(OC)c(OC)c1`: the Potency entry is “inactive”.
As to `Clc1ccccn1`, the Potency entry is “inactive”.
The same measure, in the same setting: under `Cc1cccc([N+](=O)[O-])c1C` stands “inactive”.
